# PubChem BioAssay
# “And” between values parts separate entries of the source, which are not always exact repeats. Equal values may be shown once. The source made the active and inactive calls.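 The calls were made as follows, unless noted: active = mean z-score across replicates of 1.96 or higher in either the MELAS or the Rieske mutant cell line; inactive = the rest.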
# Assay: sensitizers of A549 cells to miR-34 induction, primary screen, imaging, A549 dox-inducible miR-34, nuclei and caspase counts (AID 1347080)
# Details: A549 miR-34 inducible, Hoechst nuclei count, 48 h; measured here: total cells without miR-34 induction
row,Compound,cell count
1,CC(C)(C)NC[C@H](O)c1ccc(O)c(CO)c1,9100
2,CN1CCc2c(c3ccccc3n2Cc2ccccc2)C1,10600
3,COc1cc2c(cc1OC)-c1cc3ccc(OC)c(OC)c3c[n+]1CC2,9990 and 7660
4,NC(N)=NCCCCN=C(N)N,10300 and 8910
5,NCCCCN,9630
6,Cc1cc(/C=C/c2ccc3cc(N(C)C)ccc3[n+]2C)c(C)n1-c1ccccc1,1670
7,NCCSSCCN,10100
8,O=C1OC(=O)C2C3CCC(O3)C12 (centres undefined),8080
9,OCc1c[nH]c2ccccc12,8390
10,CC1(C)S[C@@H]2[C@H](NC(=O)Cc3ccccc3)C(=O)N2[C@H]1C(=O)O,10000 and 13200
11,CN(C)CCOC(c1ccccc1)c1ccccc1 (tested in a mixture with another compound),9890 and 13100
12,NC(=O)CC[C@H](N)C(=O)O,10600 and 8990
13,Oc1cc(O)c2c(c1)O[C@H](c1ccc(O)c(O)c1)[C@@H](O)C2,10500 and 9420 and 5660
14,C1N2CN3CN1CN(C2)C3,8890 and 13100
15,COc1cc(S(C)=O)ccc1-c1nc2ncccc2[nH]1 (centres undefined),8630
16,CC(=O)Oc1ccccc1C(=O)Oc1ccccc1C(=O)O,9270
17,NCCCS(=O)(=O)O,7050
18,COC(=O)[C@H]1[C@H]2C[C@H]3c4[nH]c5ccccc5c4CCN3C[C@H]2CC[C@@H]1O,10300 and 10700
19,Nc1nc(/C(=C/CC(=O)O)C(=O)N[C@@H]2C(=O)N3C(C(=O)O)=CCS[C@H]23)cs1,13000
20,O=c1c2ccccc2oc2ccccc12,7620
21,C[N+](C)(C)CC(O)CC(=O)O (centres undefined),7640

# Assay: phospholipid biosynthesis inhibitors in animal cells, primary screen, cell-based, LOPAC library, screen 4 (AID 1347384; call rule not given here)
# Details: phospholipid biosynthesis inhibition screen, at 10 µM
row,Compound,outcome
1,O=C(O)c1cc2cc(F)ccc2[nH]1,inactive
2,Cn1c(=O)[nH]c2ncn(C)c2c1=O,inactive
3,NC1(C(=O)O)CC1,inactive
4,NCCCCN=C(N)N,inactive
5,Cn1c(=O)c2[nH]c(C3CCCC3)nc2n(C)c1=O,inactive
6,NCCCCC(=O)O,inactive
7,CN[C@H](CC(=O)O)C(=O)O,inactive
8,CN1CCc2cccc3c2C1Cc1ccc(O)c(O)c1-3 (centres undefined),inactive
9,NC(N)=NC(=O)c1nc(Cl)c(N2CCCCCC2)nc1N,inactive
10,O=c1cc(-c2ccccc2)oc2c(O)c(O)ccc12,inactive
11,NC(N)=NCCCCN=C(N)N,inactive
12,NCCCCN,inactive
13,NCCSSCCN,inactive
14,O=C1OC(=O)C2C3CCC(O3)C12 (centres undefined),inactive
15,NC(=O)CC[C@H](N)C(=O)O,inactive
16,Oc1cc(O)c2c(c1)O[C@H](c1ccc(O)c(O)c1)[C@@H](O)C2,inactive
17,NCCCS(=O)(=O)O,inactive
18,COC(=O)[C@H]1[C@H]2C[C@H]3c4[nH]c5ccccc5c4CCN3C[C@H]2CC[C@@H]1O,inactive

# Assay: survival rescue of mitochondrial mutant cells in low glucose, primary screen, MELAS cybrids, Rieske KO mouse fibroblasts, CellTiter-Glo (AID 1508586);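 also: z relative to plate mean and SD of compound and empty wells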
# Details: MELAS cybrid survival, CellTiter-Glo 48 h, stronger effect = higher value
row,Compound,z-score
1,COc1ccc(-c2cc(=O)c3c(OC)c(OC)c(OC)c(OC)c3o2)cc1,-0.525 (inactive)
2,NC(=O)c1ccc[n+]([C@@H]2O[C@H](COP(=O)([O-])OP(=O)(O)OC[C@H]3O[C@@H](n4cnc5c(N)ncnc54)[C@H](O)[C@@H]3O)[C@@H](O)[C@H]2O)c1,-1.2 (inactive)
3,N[C@@H](Cc1cc(I)c(Oc2ccc(O)c(I)c2)c(I)c1)C(=O)O,-0.576 (inactive)
4,Cc1cc(C(C)(C)CC(C)(C)C)ccc1OCCOCC[N+](C)(C)Cc1ccccc1,-1.41
5,CC(=O)N1CCN(c2ccc(OCC3CO[C@](Cn4ccnc4)(c4ccc(Cl)cc4Cl)O3)cc2)CC1 (some centres undefined),-0.501 (inactive)
6,COc1c2ccoc2cc2oc(=O)ccc12,-0.332 (inactive)
7,CC(CN(C)C)CN1c2ccccc2Sc2ccccc21 (centres undefined),0.461 (inactive)
8,CC(C(=O)O)c1ccc(N2Cc3ccccc3C2=O)cc1 (centres undefined),0.44 (inactive)
9,CC(C)(C)NC[C@H](O)c1ccc(O)c(CO)c1,0.715 (inactive)
10,CN1CCc2c(c3ccccc3n2Cc2ccccc2)C1,0.038 (inactive)
11,COc1cc2c(cc1OC)-c1cc3ccc(OC)c(OC)c3c[n+]1CC2,-0.0781 (inactive)
12,OCc1c[nH]c2ccccc12,-0.392 (inactive)
13,CC1(C)S[C@@H]2[C@H](NC(=O)Cc3ccccc3)C(=O)N2[C@H]1C(=O)O,-1.02 (inactive)
14,CN(C)CCOC(c1ccccc1)c1ccccc1 (tested in a mixture with another compound),0.49 (inactive)
15,C1N2CN3CN1CN(C2)C3,-0.156 (inactive) and 0.632 (inactive)
16,COc1cc(S(C)=O)ccc1-c1nc2ncccc2[nH]1 (centres undefined),-0.22 (inactive)
17,CC(=O)Oc1ccccc1C(=O)Oc1ccccc1C(=O)O,-0.224 (inactive)
18,Nc1nc(/C(=C/CC(=O)O)C(=O)N[C@@H]2C(=O)N3C(C(=O)O)=CCS[C@H]23)cs1,-0.448 (inactive)
19,O=c1c2ccccc2oc2ccccc12,-0.409 (inactive)
20,C[N+](C)(C)CC(O)CC(=O)O (centres undefined),-0.35 (inactive)

# Same assay, conditions: Rieske KO mouse fibroblast survival, CellTiter-Glo 72 h
row,Compound,z-score
1,COc1ccc(-c2cc(=O)c3c(OC)c(OC)c(OC)c(OC)c3o2)cc1,0.0182
2,NC(=O)c1ccc[n+]([C@@H]2O[C@H](COP(=O)([O-])OP(=O)(O)OC[C@H]3O[C@@H](n4cnc5c(N)ncnc54)[C@H](O)[C@@H]3O)[C@@H](O)[C@H]2O)c1,0.344
3,N[C@@H](Cc1cc(I)c(Oc2ccc(O)c(I)c2)c(I)c1)C(=O)O,-1.73
4,Cc1cc(C(C)(C)CC(C)(C)C)ccc1OCCOCC[N+](C)(C)Cc1ccccc1,2.46
5,CC(=O)N1CCN(c2ccc(OCC3CO[C@](Cn4ccnc4)(c4ccc(Cl)cc4Cl)O3)cc2)CC1 (some centres undefined),-0.0671
6,COc1c2ccoc2cc2oc(=O)ccc12,-0.177
7,CC(CN(C)C)CN1c2ccccc2Sc2ccccc21 (centres undefined),-0.196
8,CC(C(=O)O)c1ccc(N2Cc3ccccc3C2=O)cc1 (centres undefined),-0.221
9,CC(C)(C)NC[C@H](O)c1ccc(O)c(CO)c1,-0.611
10,CN1CCc2c(c3ccccc3n2Cc2ccccc2)C1,0.0579
11,COc1cc2c(cc1OC)-c1cc3ccc(OC)c(OC)c3c[n+]1CC2,0.0197
12,OCc1c[nH]c2ccccc12,-0.0559
13,CC1(C)S[C@@H]2[C@H](NC(=O)Cc3ccccc3)C(=O)N2[C@H]1C(=O)O,-0.0384
14,CN(C)CCOC(c1ccccc1)c1ccccc1 (tested in a mixture with another compound),0.296
15,C1N2CN3CN1CN(C2)C3,-0.286 and -0.336
16,COc1cc(S(C)=O)ccc1-c1nc2ncccc2[nH]1 (centres undefined),0.17
17,CC(=O)Oc1ccccc1C(=O)Oc1ccccc1C(=O)O,0.071
18,Nc1nc(/C(=C/CC(=O)O)C(=O)N[C@@H]2C(=O)N3C(C(=O)O)=CCS[C@H]23)cs1,-1.4
19,O=c1c2ccccc2oc2ccccc12,-0.0965
20,C[N+](C)(C)CC(O)CC(=O)O (centres undefined),-0.217
